Screens from PubChem.
These entries were drawn from the full list.
aSyn 5UTR act: Activators working through SNCA 5'UTR binding (MLPCN). alpha-synuclein 5'UTR reporter, activators screen. activity score, % (tested at 7.5 µM), hits read low. actives 7.1% (n = 300,000); in the data active = activity score below about -60%
An asterisk follows results filed as active.

SMILES	aSyn 5UTR act
Cc1ccsc1C1NC(=O)c2c(sc3c2CCCC3)N1 (stereo not drawn)	-218*
CN1C(c2ccc(F)cc2)=CS/C1=C(/C#N)c1nnc(N2CCOCC2)n1-c1ccccc1	-74*
O=C(Cc1ccccc1)Nc1ccc2c(c1)CCC2	-105*
Cc1ccc(/C=N/Nc2ccc(C(=O)O)cc2)s1	76
CC(=O)c1ccc(NC(=O)N2CCc3ccccc3C2)cc1	-87*
CCOC(=O)c1cnc(Nc2nc3ccccc3o2)nc1CSc1nnc(C)s1	-86*
Cn1c(CN2CCCCC2)nc2cc(NC(=O)c3ccc(Cl)cc3)ccc21	-66*
CSc1nc2ccc3nc(NC(=O)c4ccccc4)sc3c2s1	-318*
Cc1ccc(CN2C3CCCC2CC(NC(=O)c2ccc(C)cc2)C3)cc1 (stereo not drawn)	-163*
Cc1cccc(NC(=O)c2cc(-c3cc(Cl)ccc3O)n[nH]2)c1	-224*
O=C(Nc1ccc2c(c1)OCO2)Nc1ccc(F)cc1F	-138*
Cc1ccc(NC2=C(Cl)C(=O)c3ccccc3C2=O)cc1	60
O=C(Nc1cccnc1)c1noc2c1CCCC2	-115*
Cn1c(-c2ccc(-c3ccccc3)cc2)c[nH]c1=S	-173*
COc1ccc(OC)c(/C=C/C(=O)NC2=NCCS2)c1	-71*
CCOC(=O)c1cccc(NC(=O)c2cnc3ccccc3n2)c1	-106*
CCOC(=O)c1cccc(NC(=O)c2cncc(Br)c2)c1	-82*
O=C(NCCc1ccccn1)c1cc2ccccc2o1	-102*
Cc1cc(OCC(=O)N2CCCC2)ccc1Cl	-91*
O=c1c(-c2ccc3c(c2)OCCO3)coc2cc(OC3OC(CO)C(O)C(O)C3O)ccc12 (stereo not drawn)	-86*
Cc1ccc(C)c(NC(=O)c2cc(-c3cc(C)ccc3O)n[nH]2)c1	-211*
Brc1ccccc1C1CC(c2ccccc2)=Nc2ccccc2N1 (stereo not drawn)	-203*
Oc1oc(-c2ccc(Br)cc2)nc1/C=N/c1ccccn1	-81*
CCN(CC)c1ccc(-n2cc3c(=O)n(C)c(=O)n(C)c3c2)cc1	-118*
COc1ccc(Nc2oc(-c3cccs3)nc2C#N)cc1	-171*
SMILES	aSyn 5UTR act
CNc1oc(-c2ccc(Cl)cc2)nc1C#N	-173*
Cc1cc(NC(=O)c2ccc(-c3ccccc3F)o2)no1	-125*
Cc1ccc(C2=N/C(=C/N3CCOCC3)C(=O)O2)cc1	-100*
Cc1cc(N/N=C\c2ccccc2)nc(-c2ccccc2O)n1	-138*
O=c1c(-c2cc3ccccc3o2)[n+]([O-])c2ccccc2n1OCc1ccccn1	-174*
CCOc1ncccc1C(=O)Nc1nc(SC)ns1	-108*
Cn1c(C(=O)NCCc2c[nH]c3ccccc23)cc2sccc21	-237*
N#C/C(=C\c1cn(-c2ccccc2)nc1-c1cc2ccccc2o1)c1nc2ccccc2[nH]1	-106*
CC(=O)Nc1ccc2c(c1)c1ccccc1n2C(C)=O	-65*
CCOC(=O)c1c(-c2ccc(-c3ccccc3)cc2)csc1NC(=O)CNCCN(C)C	101
CCc1ccc2c(c1)/C(=N/N(C)C(=S)NC)C(=O)N2	-71*
CCOC(=O)c1cnc(Nc2ccccc2)nc1C(F)(F)F	-89*
CC(Oc1cccc(Cl)c1)C(=O)Nc1ccc([N+](=O)[O-])cn1 (stereo not drawn)	55
Nc1ccc(N2CCCCC2)cc1N1CCCCC1	85
CSc1ccc(C(=O)N2CCc3ccc(NC(=O)c4ccccn4)cc3C2)cc1	-73*
O=C(c1ccc([N+](=O)[O-])o1)N1CCc2ccccc21	-190*
Clc1ccc(-c2noc(/C=C/c3ccccc3)n2)cc1	-94*
CC1CN/C(=C\C(=O)c2ccccc2)C(=O)N1 (stereo not drawn)	-110*
N/C(=N\OC(=O)c1ccc(F)cc1)c1cccc([N+](=O)[O-])c1	-110*
COc1cccc(CCNC(=O)c2ccc(C#N)cc2)c1	-63*
Cc1ccc(N/C=C/C(=O)c2cccs2)cc1C	-180*
Cc1ccc(-n2nc(C)c3c(C)c(CCC(=O)Nc4ccc(CN5CCCC5)cc4)c(C)nc32)cc1	104
CCc1cccc(NC(=S)N2CCC(c3ccccc3)C2)c1 (stereo not drawn)	-88*
Cc1cccc(-n2cnc(C(=O)NC3CCCCCC3)c2)n1	-101*
CC(=O)c1ccc(NC(=O)c2noc3c2CCCCC3)cc1	-87*
SMILES	aSyn 5UTR act
CCOc1cccc2cc(-c3csc(NC(=O)CCC(=O)NCCCN4CCC(C)CC4)n3)c(=O)oc12	-76*
Cc1ccc(C(=O)O/N=C/c2c(N3CCOCC3)n(C)c3ccccc23)cc1	77
CCN1/C(=C/C=C/C=C/c2sc3ccccc3[n+]2CC)Sc2ccccc21	126
O=c1c2ccccc2nnn1-c1ccc(Br)cc1	-169*
COc1ccc(-c2nsc3c(N4CCCC4)ncnc23)cc1	70
CC1(C)CC(=O)c2cc(N=C/C(C(=O)c3ccccc3)=C(\O)c3ccccc3)c(=O)oc2C1	-72*
COc1ccc2c(CC(=O)Nc3ncc(C)s3)coc2c1	-133*
O=C(c1c(Cl)nc2sccn12)N(C(=O)c1c(Cl)nc2sccn12)c1ccc(Cl)cn1	-196*
COc1ccccc1-c1cc(C(F)(F)F)nc(S(=O)(=O)CCCC(=O)Nc2cc(C)on2)n1	-65*
C/C(=N\Nc1cccc2cccnc12)c1ccc(N)cc1	-93*
COc1cccc2cc(C(=O)Nc3cccc(C)n3)c(=O)oc12	-167*
O=C(N/N=C/c1c(O)ccc2ccccc12)c1cccc(C(F)(F)F)c1	111
CC(=O)c1ccc(OCc2cc(C(=O)N3CCN(c4ccccc4)CC3C)no2)cc1 (stereo not drawn)	-163*
CCOc1ccccc1C(=O)Nc1cccc(-c2ccc(N3CCOCC3)nn2)c1	-127*
O=C(Nc1ccc(Cl)cc1Cl)NC1CCCC1	-74*
Cc1nnc2ccc(-c3ccc(NC(=O)c4ccco4)cc3)nn12	-254*
COc1ccc(/C(C)=N/NC(=O)c2nc(C)cc(C)n2)cc1	-114*
CCN(CC)CCCNc1nc2ccccc2c2nc(-c3ccncc3)nn12	-281*
Cc1ccc2c(c1)c(C)c(C)n2CC(O)Cn1nnc2ccccc21 (stereo not drawn)	-70*
CC1CCN(C(=O)c2ccc(S(=O)(=O)Cc3ccccc3F)c([N+](=O)[O-])c2)CC1	-71*
O=C(NN/C(=N/S(=O)(=O)c1ccc(Cl)cc1)c1ccccc1)c1ccc(O)cc1	-112*
CCCCC(=O)NC(c1ccccc1OC)c1ccc2cccnc2c1O (stereo not drawn)	101
COc1ccc(NC(=O)c2ccc(Br)o2)c([N+](=O)[O-])c1	-109*
COc1ccc(C2CC(c3cccs3)=NN2c2nc(-c3ccccc3)cs2)cc1OC (stereo not drawn)	-64*
CNC[C@@H](CC1CCCCC1)NC[C@H](CC(C)C)NCCc1cccc(C(F)(F)F)c1	122
SMILES	aSyn 5UTR act
O=C(O)c1cccc(COc2ccc(CO)cc2Cl)c1	105
O=C(Nc1ccc2[nH]ncc2c1)c1ccccc1	-81*
Nc1nc2ccc(C(=O)Nc3ccccc3)cc2s1	-129*
CSc1ccccc1NC(=S)Nc1cccc(C(F)(F)F)c1	-64*
O=C(NCCc1ccccc1)c1ccncc1	-146*
Cc1nc2ccc(S(=O)(=O)Nc3cc(-c4nc5cccnc5s4)ccc3C)cc2s1	-85*
Cc1c(NC(=S)NC(=O)Cc2ccccc2)cccc1C(=O)O	-79*
O=C(Nc1nc2c(s1)CCCC2)c1ccc(Br)s1	-93*
O=C(Nc1ccc(F)cc1)C1COc2ccccc2O1 (stereo not drawn)	-72*
O=C(/C=C/Nc1cccc([N+](=O)[O-])c1)c1cccs1	-279*
